Activity calls are given as the source filed them. Unless noted, calls come from the whole dose curve; as a rule, active = well fitted curve in the direction sought with a large enough effect in the repeat runs; inconclusive = weak or mixed curves; inactive = no such curve, though single readings can be large; an effect the other way counts as inactive or inconclusive. Positions of bridges follow the written chain, without caps; N, C: chain ends. Non-standard residues stand in square brackets, D forms with d. Residues, ends and D or L forms follow the SMILES beside them. *: point of attachment. X2 = CC[C@H](C)CCCCC(=O)*; Dab = NCC[C@H](N)C(=O)O
Tests used:
[1] = qHTS assay for small molecule agonists of the p53 signaling pathway (AID 651631; calls by dose curve; note: nearly all actives have a fitted effect of over 15% in size; note: potency is the fitted concentration of half-maximal effect)
Procedure, shortened: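 Stably transfected HCT-116 cells (beta-lactamase behind p53 response elements) get compounds after a 5 h settling period; 16 h later at 37 °C, FRET substrate is loaded and fluorescence read after 2 h.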

[2] = qHTS assay for small molecules that induce genotoxicity in human embryonic kidney cells expressing luciferase-tagged ATAD5 (AID 651632); note: nearly all actives have a fitted effect of over 15% in size; note: potency is the fitted concentration of half-maximal effect
Procedure, shortened: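 Increased luciferase signal from ATAD5-tagged reporter cells indicates DNA-damage-driven ATAD5 induction. HEK293T cells are treated for 16 hr at 37C before detection with Amplite.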

[3] = qHTS assay for small molecule disruptors of the mitochondrial membrane potential (AID 720635); note: potency is the fitted concentration of half-maximal effect
Procedure, shortened: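 Mitochondrial membrane potential tracked with Mito-MPS dye, red aggregates (ex 540/em 590 nm) against green monomers (ex 490/em 535 nm). Compound treatment 1 hr at 37C, dye 30 min in HepG2.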

[4] = qHTS assay to test for compound auto fluorescence at 590 nm (red) in HepG2 cells (AID 720674)
Procedure, shortened: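 We screened compounds on adherent HepG2 cells, incubating them for an hour at 37 C in 5% CO2 before reading emission at 590 nm under 540 nm excitation; values reflect equivalence to Rose Bengal sodium fluorescence.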

[5] = qHTS assay to test for compound auto fluorescence at 535 nm (green) in HepG2 cells (AID 720675)
[6] = qHTS assay to test for compound auto fluorescence at 460 nm (blue) in HEK293 cells (AID 720678)
Procedure, shortened: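 Auto fluorescence in the blue band was quantified as triamterene equivalency. HEK293 cells were seeded at 2,000/well, dosed after a 4-5 hr attachment, and kept overnight at 37C before the 405/460 nm reading.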

[7] = qHTS assay to test for compound auto fluorescence at 590 nm (red) in HEK293 cells (AID 720679)
Procedure, shortened: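 Autofluorescence equivalency to Rose Bengal sodium, 540/590nm, in HEK293 cells exposed overnight to 23 nL compound per well.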

[8] = qHTS assay to test for compound auto fluorescence at 535 nm (green) in HEK293 cells (AID 720680)
[9] = qHTS assay to test for compound auto fluorescence at 460 nm (blue) in HEK293 cell free culture (AID 720681)
Procedure, shortened: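 Blue fluorescence (Ex 405/Em 460 nm, triamterene-equivalent) was read immediately after pin transfer of compound or DMSO into medium (DMEM, 10% FBS) without cells.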

[10] = qHTS assay to test for compound auto fluorescence at 535 nm (green) in HEK293 cell free culture (AID 720682)
Procedure, shortened: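 Using fluorescein as calibrant, autofluorescence was quantified at 485/535 nm in cell-free DMEM containing 10% FBS after pintool addition of compound or vehicle.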

[11] = qHTS assay to test for compound auto fluorescence at 590 nm (red) in HEK293 cell free culture (AID 720683)
Procedure, shortened: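 Red-channel autofluorescence of compounds in culture medium (DMEM, 10% FBS), no cells, measured at 540/590 nm. Rose Bengal sodium is the reference fluorophore for equivalence.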

[12] = qHTS assay to test for compound auto fluorescence at 590 nm (red) in HepG2 cell free culture (AID 720684)
Procedure, shortened: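 Plate contents were MEM with 10% FBS plus test compound or DMSO, no cells. Fluorescence was recorded with 540 nm excitation and 590 nm emission.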

[13] = qHTS assay to test for compound auto fluorescence at 460 nm (blue) in HepG2 cell free culture (AID 720685)
Procedure, shortened: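 Compound (23 nL) or DMSO pinned into cell-free MEM with 10% FBS; blue fluorescence read at 405/460 nm excitation/emission, expressed as auto-fluorescence equivalency to triamterene.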

[14] = qHTS assay to test for compound auto fluorescence at 535 nm (green) in HepG2 cell free culture (AID 720686)
[15] = qHTS assay to test for compound auto fluorescence at 460 nm (blue) in HepG2 cells (AID 720687)
Procedure, shortened: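 Blue-channel autofluorescence (Ex/Em 405/460 nm, triamterene-equivalent) was measured after 1 hr compound exposure at 37 C, 5% CO2. Cells were HepG2, plated overnight at 37 C in MEM plus 10% FBS.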

[16] = molecular target: Glucocorticoid receptor (Homo sapiens) (UniProt P04150); assay: qHTS assay to identify small molecule agonists of the glucocorticoid receptor (GR) signaling pathway (AID 720691; active = well fitted activation curve with a large enough effect in the signal ratio in the repeat runs, not every such curve was filed as active; inconclusive = weak or mixed curves, or effect the other way; inactive = no such curve, though single readings can be large or run the other way; the % refers to the signal ratio; note: potency is the fitted concentration of half-maximal effect); conditions: GR-bla HeLa, beta-lactamase reporter ratio, 18 h; activation: at 62.4 µM (top of the series)
Glucocorticoid receptor (Homo sapiens), sequence (P04150 whole entry, looked up): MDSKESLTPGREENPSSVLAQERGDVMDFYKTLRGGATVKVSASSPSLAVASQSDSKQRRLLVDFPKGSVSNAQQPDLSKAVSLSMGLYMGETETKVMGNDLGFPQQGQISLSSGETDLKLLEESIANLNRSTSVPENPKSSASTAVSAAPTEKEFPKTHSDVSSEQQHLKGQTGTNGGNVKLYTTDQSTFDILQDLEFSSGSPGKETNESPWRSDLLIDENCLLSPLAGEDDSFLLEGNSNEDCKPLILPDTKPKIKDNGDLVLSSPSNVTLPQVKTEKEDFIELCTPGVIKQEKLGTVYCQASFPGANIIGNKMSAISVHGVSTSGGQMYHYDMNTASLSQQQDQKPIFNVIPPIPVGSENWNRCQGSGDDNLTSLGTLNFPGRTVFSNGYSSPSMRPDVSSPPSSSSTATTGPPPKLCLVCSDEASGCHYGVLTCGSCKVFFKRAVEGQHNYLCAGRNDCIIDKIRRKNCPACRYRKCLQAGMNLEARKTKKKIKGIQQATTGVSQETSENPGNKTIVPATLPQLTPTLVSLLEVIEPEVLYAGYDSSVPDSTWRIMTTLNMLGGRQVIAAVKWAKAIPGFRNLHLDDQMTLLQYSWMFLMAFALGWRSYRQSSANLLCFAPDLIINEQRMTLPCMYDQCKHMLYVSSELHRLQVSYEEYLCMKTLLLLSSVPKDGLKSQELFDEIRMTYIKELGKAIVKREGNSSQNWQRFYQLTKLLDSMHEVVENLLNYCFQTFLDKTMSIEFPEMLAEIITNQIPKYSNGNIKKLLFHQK
Procedure, shortened: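 Agonist mode in a HeLa line carrying a GRE-controlled beta-lactamase reporter. Compounds act for 18 h at 37 C before a 2 h room-temperature FRET substrate step and fluorescence reading.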

[17] = qHTS assay for small molecule agonists of the p53 signaling pathway - cell viability (AID 651633; calls by dose curve; note: nearly all actives have a fitted effect of over 30% in size; note: potency is the fitted concentration of half-maximal effect)
Procedure, shortened: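 Viability counter-read: CellTiter-Glo luminescence (30 min, room temperature) in the same p53RE-bla plates. These plates had been exposed to compounds for 16 h at 37 C.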

[18] = qHTS assay for small molecules that induce genotoxicity in human embryonic kidney cells expressing luciferase-tagged ATAD5 - cell viability (AID 651634; calls by dose curve; note: nearly all actives have a fitted effect of over 25% in size; note: potency is the fitted concentration of half-maximal effect)
Procedure, shortened: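 Cytotoxicity counterscreen in HEK293T cells bearing an ATAD5-luciferase reporter: live-cell protease activity measured by CellTiter-Fluor fluorescence after 15.5 hr compound exposure.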

[19] = qHTS assay for small molecule disruptors of the mitochondrial membrane potential - cell viability (AID 720634; calls by dose curve; note: nearly all actives have a fitted effect of over 20% in size; note: potency is the fitted concentration of half-maximal effect)
Procedure, shortened: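 After overnight attachment at 37 C, HepG2 cells received compound or DMSO vehicle for 1 hr. Viability is then taken from ATP-driven luminescence following a 30 min room-temperature CellTiter-Glo step.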

[20] = molecular target: Glucocorticoid receptor (Homo sapiens) (UniProt P04150); assay: qHTS assay to identify small molecule antagonists of the glucocorticoid receptor (GR) signaling pathway (AID 720692; active = well fitted inhibition curve with a large enough effect in the signal ratio in the repeat runs, not every such curve was filed as active; inconclusive = weak or mixed curves, or effect the other way; inactive = no such curve, though single readings can be large or run the other way; the % refers to the signal ratio)
Procedure, shortened: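 Cells plated, rested 4 h at 37 C/5% CO2; compounds in DMSO pin-transferred; dexamethasone added to 5 nM final; 18 h at 37 C; B/G FRET substrate added, 2 h room temperature; fluorescence measured.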

Measured: Potency

CCCCCCCCCCCCCC[n+]1ccc(C)cc1
active: [1] 23.7 µM | [3] 13.3 µM
not listed: [17] | [18] | [19] | [20]
inactive: all other assays above

O=P(O)(O)OC(CO)CO
not listed: [2] | [20]
inactive: all other assays above

CCCCC(=O)OCC(=O)[C@]1(O)Cc2c(O)c3c(c(O)c2[C@@H](O[C@H]2C[C@H](NC(=O)C(F)(F)F)[C@H](O)[C@H](C)O2)C1)C(=O)c1c(OC)cccc1C3=O
active: [1] 4.22 µM | [2] 3.35 µM | [16] 7.56 µM
not listed: [3] | [17] | [18] | [20]
inactive: all other assays above

COc1cc(C)c(/C=C/C(C)=C/C=C/C(C)=C/C(=O)O)c(C)c1C
active: [1] 29.8 µM
not listed: [17] | [20]
inactive: all other assays above

CNc1cc(OC)c(C(=O)N[C@H]2CCN(Cc3ccccc3)[C@H]2C)cc1Cl
not listed: [3] | [18]
inactive: all other assays above

CC[C@H](C)CCCCC(=O)N[C@@H](CCN)C(=O)N[C@H](C(=O)N[C@@H](CCN)C(=O)N[C@H]1CCNC(=O)[C@H]([C@@H](C)O)NC(=O)[C@H](CCN)NC(=O)[C@H](CCN)NC(=O)[C@H](CC(C)C)NC(=O)[C@@H](CC(C)C)NC(=O)[C@H](CCN)NC1=O)[C@@H](C)O (X2-[Dab]T[Dab][Dab][Dab][dL]L[Dab][Dab]T; lactam 4-C)
not listed: [1] | [16] | [20]
inactive: all other assays above

NC(N)=NCC1COc2ccccc2O1 (configuration not stated)
not listed: [1] | [16] | [20]
inactive: all other assays above

O=C1CCC(=O)N1CO
not listed: [2] | [3] | [5]
inactive: all other assays above

CN[C@@H]1[C@H](O[C@H]2[C@H](O[C@H]3[C@H](O)[C@@H](O)[C@H](N=C(N)N)[C@@H](O)[C@@H]3N=C(N)N)O[C@@H](C)[C@]2(O)C=O)O[C@@H](CO)[C@H](O)[C@H]1O
not listed: [1] | [20]
inactive: all other assays above

C[C@@H]1C[C@H]2[C@@H]3CCC4=CC(=O)C=C[C@]4(C)[C@@]3(F)[C@@H](O)C[C@]2(C)[C@@]1(O)C(=O)COC(=O)c1cccc(S(=O)(=O)O)c1
active: [16] 0.338 µM [inconclusive]
not listed: [2] | [3] | [6] | [20]
inactive: all other assays above

CNC(=O)c1c(I)c(C(=O)NCC(=O)Nc2c(I)c(C(=O)O)c(I)c(C(=O)NCCO)c2I)c(I)c(N(C)C(C)=O)c1I
not listed: [1] | [16] | [20]
inactive: all other assays above

CCCCCCCCCCCCCCCCCC(=O)OC[C@@H](O)[C@H]1OC[C@H](O)[C@H]1O
not listed: [1] | [16] | [20]
inactive: all other assays above

CSc1nc2cc(Oc3cccc(Cl)c3Cl)c(Cl)cc2[nH]1
active: [17] 10.6 µM | [18] 29.8 µM | [19] 2.11 µM | [3] 1.68 µM
not listed: [1] | [16] | [20]
inactive: all other assays above

— PubChem BioAssay (Tox21)
